# Laboratory results: the supplement of paper PMC3334620
# Over roughly 33,000 sequences, “E-score (-0.5 to 0.5)” has its median near -0.041; the highest 2% begin near 0.37. The full list was thinned out, with the highest values kept by preference.
# Target: T1, Ecm22 (UniProt Q05958)
# T1 sequence: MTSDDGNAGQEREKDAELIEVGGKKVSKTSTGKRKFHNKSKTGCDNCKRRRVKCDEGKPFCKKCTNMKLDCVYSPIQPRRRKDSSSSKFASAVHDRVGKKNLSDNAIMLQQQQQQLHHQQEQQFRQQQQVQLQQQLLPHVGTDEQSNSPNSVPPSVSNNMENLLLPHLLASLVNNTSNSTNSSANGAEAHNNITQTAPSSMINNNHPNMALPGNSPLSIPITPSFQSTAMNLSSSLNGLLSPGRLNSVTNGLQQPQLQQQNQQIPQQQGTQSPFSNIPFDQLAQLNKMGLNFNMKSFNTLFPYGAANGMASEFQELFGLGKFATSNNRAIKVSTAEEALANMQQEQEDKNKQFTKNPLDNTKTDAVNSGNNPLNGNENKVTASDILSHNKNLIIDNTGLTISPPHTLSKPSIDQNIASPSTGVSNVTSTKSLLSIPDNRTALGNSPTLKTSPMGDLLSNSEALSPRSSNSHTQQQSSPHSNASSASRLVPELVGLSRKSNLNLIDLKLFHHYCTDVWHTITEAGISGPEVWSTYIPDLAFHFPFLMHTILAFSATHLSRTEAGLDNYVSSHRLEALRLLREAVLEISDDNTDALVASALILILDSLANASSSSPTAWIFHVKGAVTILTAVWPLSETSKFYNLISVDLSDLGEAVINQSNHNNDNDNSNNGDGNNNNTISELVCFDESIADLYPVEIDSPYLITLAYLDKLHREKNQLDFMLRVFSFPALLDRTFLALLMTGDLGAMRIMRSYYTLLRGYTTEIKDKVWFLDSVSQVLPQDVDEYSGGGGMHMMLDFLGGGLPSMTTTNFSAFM
# Test: PBM E-score (8-mer binding enrichment) (E-score (-0.5 to 0.5)); higher = stronger / more preferred TF binding
# Conditions: protein concentration: 200 nM; construct: GST-full length
# Description: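 Universal 'all 10-mer' protein binding microarrays (Agilent AMADID 015681) probed with GST-tagged S. cerevisiae TFs (full-length or DBD) made by in vitro transcription/translation (PURExpress), about 100-200 nM. Bound TF was detected with fluorescent anti-GST. Each ungapped 8-mer (which stands for itself and its reverse complement) is scored by the PBM enrichment score (E-score), a modified Wilcoxon-Mann-Whitney statistic from -0.5 to +0.5, computed with the Universal PBM Analysis Suite. Scale: above 0.35 generally sequence-specific binding.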
row,Sequence,PBM E-score
1,TGCGACCA,0.215
2,GCCCGTGA,-0.115
3,CGCTCGTC,0.168
4,CTCGCAAG,0.17
5,GGGTGGAA,-0.284
6,TAGAACGA,0.429
7,CGGCAACC,-0.082
8,AACTTAGA,-0.0444
9,AGGAGCTC,-0.0307
10,AGCGTCCC,-0.145
11,GGACGAAA,0.108
12,ACGACAAG,0.334
13,ATTGCGCG,0.148
14,CGTACATC,0.353
15,AGGAGGTG,-0.298
16,AACGAATT,0.36
17,CGTACATA,0.414
18,ACGTATCA,0.281
19,TCTATGCA,-0.148
20,CACAGTTC,-0.0557
21,CGGCGTAG,-0.00106
22,AACGACGT,0.435
23,ACTGGATG,-0.18
24,CTCGTAGA,0.376
25,AGCGTACG,0.351

row,Sequence,PBM E-score
1,AAACCCGA,0.279
2,AGAACGAT,0.342
3,CGTTCCAG,0.418
4,GTTAAACA,0.00429
5,TCCTTAAA,-0.1
6,AGCTCAGG,-0.211
7,CGGCGCAG,-0.0964
8,CCACGAAC,0.201
9,ATACGGTA,0.383
10,AACAGTTA,-0.1
11,AGGCAACT,-0.02
12,CTCGTGGA,-0.0176
13,CCGACCAA,0.105
14,AGACATTG,-0.268
15,AGGAGCTG,-0.288
16,GGTTACGA,0.381
17,GCCGGTAC,0.129
18,AGGAACAG,-0.257
19,CTACGGAC,-0.07
20,TAGTCAGA,-0.276
21,AAAGATGT,-0.0546
22,ACTTCGAG,-0.105
23,GAACTTGC,-0.0845
24,ACCGTACT,0.285
25,AAGACGGG,-0.114

row,Sequence,PBM E-score
1,TCTTACCA,0.061
2,GGCAACCA,-0.0847
3,CTGCGGGA,-0.163
4,AGGTACGG,0.424
5,CCCGGTAC,0.078
6,AGGATCCT,0.134
7,ACGTTTAC,0.304
8,CGAACGCG,0.198
9,ACCGTTTC,0.187
10,CCGTACAA,0.4
11,GCTCGTAC,0.486
12,CGTCCGCC,-0.111
13,ACAACGAG,0.288
14,CAGTCTAA,0.0425
15,CACGAATA,0.117
16,CCGTATAG,0.465
17,AACAGGTA,-0.0274
18,ACGTTCCA,0.214
19,AACCGAAT,0.284
20,CGTTCCCC,0.428
21,ATGCAAAG,0.0339
22,TCCGACCA,0.16
23,CTTTACGC,0.211
24,GGAACGAC,0.491
25,TACGGACA,0.258

row,Sequence,PBM E-score
1,CGAACCCA,0.167
2,CGAGGACA,0.0726
3,CCCGATCA,0.197
4,CGAACGAC,0.389
5,ACACGACA,0.233
6,AACGAAAC,0.389
7,CGTCGTGC,0.177
8,GGCGATGA,-0.00497
9,AACGCATT,0.0189
10,CCCGTATC,0.327
11,AAACGACT,0.437
12,CAGATGGA,0.0554
13,CACGAATG,0.052
14,GACGAGAC,0.029
15,CAAGGTGC,-0.235
16,CGACGAGA,0.08
17,CTCGGCAA,0.106
18,GGTATACA,-0.21
19,CTTTTATC,-0.0345
20,GAACGATC,0.432
21,CACGAACG,0.312
22,AGCTACGG,0.112
23,CACGATTA,0.1
24,AGTTTACC,-0.0268
25,ATCTACGA,0.304

row,Sequence,PBM E-score
1,CATATATC,0.0903
2,CATTTAGC,0.0683
3,GAGTACAA,0.0511
4,TCGAGGAA,0.101
5,CAGATTTA,0.156
6,CTCCGTAC,0.386
7,AGTCGAAC,0.0504
8,AGCTACGA,0.394
9,GCAAACGA,0.433
10,CGTACCTA,0.441
11,ACGACGCC,0.33
12,CTATCGTA,0.406
13,GCATAGGC,-0.178
14,TCATACCA,-0.0984
15,GAAACGAC,0.41
16,CGTTCCTA,0.439
17,AATTCTAT,-0.104
18,AGTCGTAC,0.46
19,GCACCGTA,0.371
20,AACTGCAA,-0.138
21,AGTATACC,0.0306
22,ACGATGCT,0.283
23,AACTTGGT,0.0861
24,AACGACAT,0.434
25,TTAACGAA,0.411

row,Sequence,PBM E-score
1,ATAAACGG,0.408
2,GACGATGA,-0.0197
3,AGACCGCA,-0.0494
4,CCATTTTC,-0.105
5,ACCAATGA,-0.061
6,AAATCTCT,-0.0179
7,GCCACAAC,-0.055
8,AGCCTGCG,-0.17
9,GTAAACTA,0.188
10,CCGAACCA,-0.0831
11,CGTATGAA,0.415
12,ACAACGAC,0.295
13,GGCGTTGA,-0.126
14,GTTCCAAC,0.135
15,ACCGTTCG,0.229
16,ATGGACTG,-0.151
17,AAACACCG,0.14
18,AGTCGTAT,0.46
19,CGTATAGA,0.458
20,GCGAGAGC,0.182
21,ACGTATTC,0.144
22,CCTATACC,-0.0658
23,AGATCGAA,-0.0769
24,CGTCGTAA,0.446
25,AGCACCAT,-0.122

row,Sequence,PBM E-score
1,GATTTGAC,0.202
2,ATTCCGTA,0.284
3,CTAAACAG,-0.109
4,CCGCCTAG,-0.193
5,CGTGTGCA,-0.0516
6,AATGGCTG,-0.124
7,AGATGAAG,-0.13
8,CACGTATG,0.0729
9,AGTTAAGC,0.0271
10,GGACGAGA,0.0358
11,AACTCTTC,0.0679
12,AAACGTGG,0.133
13,TACGTTCA,0.276
14,CCGCGACG,0.0789
15,GTTTACTA,0.182
16,AATCTCGA,0.0888
17,ACAACGAA,0.257
18,CTATCGTC,-0.0492
19,ATAAATTA,0.326
20,GAATCGTC,0.14
21,AACCTTTC,-0.0282
22,AGTTCGTC,0.207
23,CAATCGTG,-0.215
24,ATACGGCG,0.406
